The list is not random: actives were taken first. Their share in the collection is about 4.6%.
D1 antagonist: human D1 dopamine receptor antagonism | HEK293 TREx D1 cells, calcium flux, dopamine EC80; stronger effect = lower value | activity change, negative = inhibition, % at 10 µM | 360,000 compounds, 3.2% hits; in the data active = activity change below about -30%; also: % is scaled to controls: 0 for no effect and ±100 for the full control effect
Target sequence (P21728 whole entry, looked up): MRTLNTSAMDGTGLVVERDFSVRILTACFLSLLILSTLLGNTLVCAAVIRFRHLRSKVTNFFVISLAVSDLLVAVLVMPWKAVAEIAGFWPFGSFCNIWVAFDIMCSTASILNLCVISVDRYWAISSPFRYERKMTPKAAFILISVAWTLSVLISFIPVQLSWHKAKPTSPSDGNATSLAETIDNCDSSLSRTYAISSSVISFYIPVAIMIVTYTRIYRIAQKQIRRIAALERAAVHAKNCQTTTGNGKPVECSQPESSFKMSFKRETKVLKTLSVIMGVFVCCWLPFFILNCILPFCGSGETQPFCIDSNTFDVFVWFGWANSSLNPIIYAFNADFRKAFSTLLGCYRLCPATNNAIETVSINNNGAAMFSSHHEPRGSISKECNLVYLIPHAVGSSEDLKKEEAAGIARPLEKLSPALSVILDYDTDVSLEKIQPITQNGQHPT
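Using tetracycline-induced force-coupled D1 Hek293 cells and a calcium dye, signals were followed for 180 s after compound, then for 180 s after EC80 dopamine, to detect inhibitors.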
TRHR agonist: activates the human TRH receptor; TRHR cells, calcium flux fluo-8, FDSS agonist mode; 360,000 compounds, 0.18% hits; P34981; AID 493084; activation, % at 2 µM; also: 0% is about no effect
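Read-out: compound-evoked intracellular calcium rise in TRHR cells, fluo-8 dye, kinetic FDSS fluorescence at 1 s/cycle following a 10-cycle baseline. Cells cultured overnight before dye loading (30 min–1.5 h, RT).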
D1 ag: activates the human D1 dopamine receptor. HEK293 T-REx D1 cells, calcium flux, agonist mode. activation, % at 2 µM. 360,000 compounds, 1% hits; also: 0% is about no effect
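Agonism was scored from calcium flux recorded over 180 s (1 read/s) after pintool compound addition, following a 10-cycle baseline. Cells were inducible force-coupled HEK293 TREx D1, plated overnight at 30 C and loaded with no-wash calcium dye.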
TRHR enhancer: TRH receptor (human) allosteric enhancement | TRHR cells, fluo-8 calcium fluorescence, EC20 TRH enhancement | enhancement, % at 2 µM | 360,000 compounds, 0.66% hits; in the data active = enhancement above about 30%; also: 0% is about no effect
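Enhancer read-out: after compound pinning and an initial kinetic agonist-mode read, an EC20 of TRH (10 nM final) was injected and fluo-8 calcium signal (Ex 480/Em 530) followed at 1 s/cycle for 100 cycles in TRHR-expressing cells.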
D1 PAM: human D1 dopamine receptor positive modulation; P21728; potentiation, % at 10 µM; 360,000 compounds, 0.036% hits; HEK293 TREx D1 cells, calcium flux, dopamine EC20 potentiation; in the data active = potentiation above about 30%; also: 0% is about no effect
* = called active by the depositor. Rule as the data show it, unless noted: active = activation above about 30%; inactive = the rest.

Results for Cc1cc(C)cc(NC(=O)CN2C(=O)CN=C(c3ccccc3)c3cc(Cl)ccc32)c1 ?
D1 antagonist: -7; TRHR agonist: 0; D1 ag: 3; TRHR enhancer: -3; D1 PAM: -1

What do the screens show for `CCOC(=O)C1=C(N)OC2=C(C(=O)CC(C)(C)C2)C12C(=O)Nc1ccccc12` (stereo not drawn)?
D1 antagonist: -37*; TRHR agonist: 0; D1 ag: 1; TRHR enhancer: -3; D1 PAM: -12

How did Cc1cccc(-c2nc(CN3C(=O)CN=C(c4ccccc4)c4ccccc43)c(C)o2)c1 do in these assays?
D1 antagonist: 0; TRHR agonist: -1; D1 ag: 2; TRHR enhancer: -13; D1 PAM: -1

Results for CCN(CC)c1ccc(/C=C/[N+](=O)[O-])cc1 ?
D1 antagonist: -19; TRHR agonist: 72*; D1 ag: 254*; TRHR enhancer: 0; D1 PAM: -3

How did O=C(Nc1ccc(Cl)cc1C(=O)c1ccccc1)c1ccco1 do in these assays?
D1 antagonist: -33*; TRHR agonist: 0; D1 ag: 5; TRHR enhancer: -6; D1 PAM: -5

What do the screens show for `COc1ccc2[nH]cc(CCN)c2c1`?
D1 antagonist: 0; TRHR agonist: 0; D1 ag: 0; TRHR enhancer: 31*; D1 PAM: -4

How did O=[N+]([O-])c1cc(-n2cnnn2)c(O)c([N+](=O)[O-])c1 do in these assays?
D1 antagonist: 3; TRHR agonist: 0; D1 ag: 1; TRHR enhancer: -2; D1 PAM: -5

Results for O=C(Nc1ccc(OC(F)(F)F)cc1)c1cccn(Cc2ccccc2Cl)c1=O ?
D1 antagonist: -5; TRHR agonist: 0; D1 ag: 1; TRHR enhancer: 3; D1 PAM: 0

What do the screens show for `CC(C)(C)P(=O)(N1CCOCC1)N1CCOCC1`?
D1 antagonist: -4; TRHR agonist: 1; D1 ag: 3; TRHR enhancer: -8; D1 PAM: 0

What do the screens show for `COc1ccc(-n2c(/C=C\c3ccccc3F)nc3ccccc3c2=O)cc1OC`?
D1 antagonist: -7; TRHR agonist: 0; D1 ag: -5; TRHR enhancer: 0; D1 PAM: 3

What do the screens show for `Cc1ccc(Cn2cccc(C(=O)Nc3nnc(C)s3)c2=O)cc1`?
TRHR agonist: 0; D1 ag: -1; TRHR enhancer: 2; D1 PAM: 0

What do the screens show for `O=C(Nc1ccc(Cl)cc1C(=O)c1ccccc1Cl)c1ccco1`?
D1 antagonist: -39*; TRHR agonist: 1; D1 ag: 2; TRHR enhancer: 1; D1 PAM: -7

Results for CN1C(=O)C(=Cc2ccc(OCC(=O)Nc3ccccc3)cc2)C(=O)N(C)C1=O ?
D1 antagonist: -34*; TRHR agonist: 0; D1 ag: 4; TRHR enhancer: -1; D1 PAM: -1

What do the screens show for `Cc1ccc2c(c1)C(Cc1nc3ccccc3c(=O)n1-c1ccc(Br)cc1)C(=O)N2` (stereo not drawn)?
D1 antagonist: 14; TRHR agonist: -1; D1 ag: 1; TRHR enhancer: -1; D1 PAM: 5

How did CCOc1ccc2nc(NC(=O)c3cccn(Cc4ccccc4Cl)c3=O)sc2c1 do in these assays?
D1 antagonist: -6; TRHR agonist: 0; D1 ag: 1; TRHR enhancer: 4; D1 PAM: -3

What do the screens show for `CCn1c(O)c(C=Nc2ccc(S(N)(=O)=O)cc2)c(=O)[nH]c1=S`?
D1 antagonist: -1; TRHR agonist: 1; D1 ag: 2; TRHR enhancer: 4; D1 PAM: 7

Results for O=C(Nc1ccc2c(c1)OCO2)c1cccn(Cc2cccc(F)c2)c1=O ?
TRHR agonist: 1; D1 ag: 0; TRHR enhancer: 1; D1 PAM: -1

What do the screens show for `Clc1cccc(CN2CCCCC2c2cccnc2)c1` (stereo not drawn)?
D1 antagonist: -1; TRHR agonist: 0; D1 ag: 6; TRHR enhancer: 3; D1 PAM: 0

What do the screens show for `COc1ccc(CCn2c(O)c(C=Nc3ccc(F)cc3)c(=O)[nH]c2=O)cc1OC`?
D1 antagonist: 0; TRHR agonist: 0; D1 ag: 7; TRHR enhancer: 38*; D1 PAM: -5

Results for CC1(C)CC(CCNCc2ccc3c(c2)OCO3)(Cc2ccccc2)CCO1 (stereo not drawn) ?
D1 antagonist: -2; TRHR agonist: 4; D1 ag: 61*; TRHR enhancer: -2; D1 PAM: -2

Results for COc1ccc(Br)cc1C1SCC(=O)Nc2c1c(C)nn2-c1ccccc1C (stereo not drawn) ?
D1 antagonist: -11; TRHR agonist: 0; D1 ag: 4; TRHR enhancer: -5; D1 PAM: -1

Results for COc1ccc(CNCCc2ccc3c(c2)OCO3)cc1Br ?
D1 antagonist: -18; TRHR agonist: 0; D1 ag: 78*; TRHR enhancer: -2; D1 PAM: -4

What do the screens show for `C[C@H]1OC[C@@H](C[N+](C)(C)C)O1`?
D1 antagonist: 19; TRHR agonist: 41*; D1 ag: 47*; TRHR enhancer: -2; D1 PAM: -3

What do the screens show for `N#CC1=C(N)Oc2c(c(=O)sc3ccccc23)C1c1cccnc1` (stereo not drawn)?
D1 antagonist: -4; TRHR agonist: -1; D1 ag: 1; TRHR enhancer: 35*; D1 PAM: -2

Results for CCN(CC)C(=O)c1ccc(NC(=O)CCn2nc(-c3ccc(Cl)cc3)c3ccccc3c2=O)cc1 ?
D1 antagonist: -4; TRHR agonist: -1; D1 ag: 1; TRHR enhancer: -3; D1 PAM: -6

Results for O=c1[nH]c(=S)n(-c2ccc(Cl)cc2)c(O)c1C=Nc1ccc(N2CCOCC2)cc1 ?
D1 antagonist: 2; TRHR agonist: 13; D1 ag: 42*; TRHR enhancer: 33*; D1 PAM: -6

Results for O=C(Nc1ccccc1C(F)(F)F)c1cccn(Cc2ccccc2)c1=O ?
TRHR agonist: 1; D1 ag: 3; TRHR enhancer: 0; D1 PAM: 0

What do the screens show for `Cc1ncc(CN2CCCC(C(=O)c3cccc(Cl)c3)C2)s1` (stereo not drawn)?
D1 antagonist: 17; TRHR agonist: 0; D1 ag: 1; TRHR enhancer: -3; D1 PAM: 2

How did CC(C)Cc1nnc(NC(=O)CCC(=O)N2CCN(CCOC(c3ccccc3)c3ccccc3)CC2)s1 do in these assays?
D1 antagonist: -32*; TRHR agonist: 0; D1 ag: 6; TRHR enhancer: 0; D1 PAM: -4

How did O=C(Nc1ccc(F)c(Cl)c1)N(Cc1ccc2c(c1)OCO2)C1CCN(Cc2ccccc2)CC1 do in these assays?
D1 antagonist: -19; TRHR agonist: 2; D1 ag: 17; TRHR enhancer: 7; D1 PAM: 2
